Screen size: about 310,000 compounds; about 11,000 (3.5%) were called active. About 8% were inconclusive and are not listed. The sample as a whole holds a higher share of actives than the screen did. A number with no mark means an inactive call. Calls come from the whole dose curve; as a rule, active = well fitted inhibition curve with a large enough effect; inconclusive = small, poorly fitted or top-dose-only effect, or effect the other way; inactive = flat fitted curve, though single readings scatter.
Assay: VP16 counterscreen qHTS for inhibitors of ROR gamma transcriptional activity;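 note: Gal4-VP16 expression switched on by copper sulfate through the metallothionein promoter; nearly all actives have a fitted effect of over 50% in size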
Settings: Drosophila S2 Gal4-VP16 UAS-luciferase, luminescence, 20 h; series mostly up to 53.6 µM; activity, negative = inhibition: at the top concentration
% is set by controls: 0 for no effect and ±100 for the full control effect; potency is the fitted concentration of half-maximal effect.

Structure (SMILES) | activity, negative = inhibition | Potency
CCC1(C)Cc2c(sc3nc(SC)[nH]c(=O)c23)CO1 (stereo unspecified) | -14% | –
O=C(CSc1nc2nccnc2c(=O)n1Cc1cccs1)Nc1ccccc1F | 8.14% | –
O=[N+]([O-])c1cccc2ncccc12 | 21.2% | –
Cc1ccc(-n2nc3cc(Cl)c(NC(=O)c4ccco4)cc3n2)cc1 | 1.07% | –
COc1ccccc1CCNS(=O)(=O)c1cc2c3c(c1)C(C)C(=O)N3CCC2 (stereo unspecified) | 1.36% | –
CCOC(=O)c1c(S(=O)(=O)Nc2ccc(CN3CCC(C)CC3)cc2)c(C)n(C)c1C | -1.56% | –
CCOC(=O)c1cnc(-c2ccccc2)nc1Oc1ccc(C)cc1 | -6.34% | –
CCCOc1ccc(-c2nc(N)n[nH]2)cc1 | -8.77% | –
Brc1ccc2ncnc(NCc3cccnc3)c2c1 | 3.99% | –
Cc1ccc(S(=O)(=O)c2ccc(Oc3ccccc3)cc2)cc1 | -26.4% | –
O=C(CC1Nc2ccccc2NC1=O)Nc1ccccc1NC(=O)CC1Nc2ccccc2NC1=O (stereo unspecified) | -0.767% | –
CCCc1nnc(SCC(=O)Nc2ccc(C(=O)OCC)cc2)o1 | -11.9% | –
Cc1ccc(N2CCN(C(=O)c3cccs3)CC2)c(C)c1 | -5.29% | –
COCCCNC(=O)[C@H]1N2C(=O)c3ccccc3C2SC1(C)C (stereo partly specified) | -8.98% | –
CC(=O)Nc1cccc(NC(=O)CSc2nccn2Cc2ccc(F)cc2)c1 | -5.44% | –
Cc1nn(CC(=O)NC2CCCCC2)c(=O)c2cccn12 | -0.985% | –
CCSc1nc2sc3c(c2c(=O)n1-c1ccc(C)cc1)CCN(C)C3 | -1.82% | –
CCOc1ccc(CCNC(=O)Nc2ccccc2)cc1OCC | 6.47% | –
COc1ccc(/C=N/NS(=O)(=O)c2ccc(NC(C)=O)cc2)cc1 | 2.73% | –
CCN(CC)c1ccc(C(=O)Nn2c(C)nc3ccccc3c2=O)cc1 | -12.5% | –
Nc1ncc(CN2CCCC(C(=O)Nc3ccc(-c4ccco4)cc3)C2)cn1 (stereo unspecified) | 2.6% | –
COC(=O)c1ccc2c(=O)n(CC3CCCO3)c(=S)[nH]c2c1 (stereo unspecified) | – | 5.01 µM (active)
O=C(Nc1ccc(Cl)cn1)Nc1cccs1 | – | 14.1 µM (active)

Structure (SMILES) | activity, negative = inhibition | Potency
COc1cccc(NC(=O)N2C3CCCC2CC(NC(C)=O)C3)c1 (stereo unspecified) | 0.59% | –
Cc1csc(NC(=S)Nc2cccc(Cl)c2)n1 | – | 1 µM (active)
Cc1cc(-c2n[nH]c(=S)n2/N=C/C(Br)=C/c2ccccc2)n[nH]1 | – | 11.2 µM (active)
Cc1cc(=O)[nH]c(SCc2cccc(F)c2)n1 | 11.1% | –
NS(=O)(=O)c1ccc(N=Nc2c(O)[nH]c3ccc(Br)cc23)cc1 | -23.4% | –
C/C(=N\NC(=O)c1ccc(C)cc1)C1C(=O)c2ccccc2C1=O | – | 0.562 µM (active)
COc1ccccc1NC(=O)c1ccc(N2CC3CC(C2)c2cccc(=O)n2C3)c(NC(=O)c2cccnc2)c1 (stereo unspecified) | -1.12% | –
CCCn1c(C2CCCN2c2nc(-c3ccc(C)cc3)cs2)nc2cc(Cl)c(N3CCCCC3)cc21 (stereo unspecified) | -4.11% | –
Oc1ccc(Br)cc1/C=N/Nc1ccccn1 | – | 10 µM (active)
CCC(=O)c1ccc(OC(=O)/C=C/c2cc(OC)c(OC)c(OC)c2)cc1 | -0.143% | –
CCc1ccc(C(=O)NN=C2CCCCCC2)s1 | -2.72% | –
C/C(=N\O)C1(C)N(O)C(C)(C)C(c2ccc(Br)cc2)=[N+]1[O-] (stereo unspecified) | 24.1% | –
Cc1n[nH]c(=O)n1-c1ccc(C(C)C)cc1 | 6.72% | –
CC(C)=C(NC(=O)c1ccccc1)C(=O)N/N=C(\C)c1ccccc1O | – | 2.51 µM (active)
CCOC(=O)COn1c(=O)c(-c2ccc(OCC)cc2)[n+]([O-])c2ccccc21 | -6.45% | –
Cc1ccc(Nc2nc(-c3sc(NC(=O)c4ccccc4)nc3C)cs2)cc1 | -2.11% | –
CCOC(=O)c1c(C)[nH]c(C)c1S(=O)(=O)N(C)CC(=O)Nc1ccccc1C | 0% | –
O=C(CN1CCOC1=O)N1CCCC(Nc2ccc(F)c(F)c2)C1 (stereo unspecified) | -4.61% | –
CC1=C(C(=O)OCC2CCCCC2)C(c2ccc(F)cc2)NC(=O)N1 (stereo unspecified) | 2.73% | –
Cc1ccc(O)c(CNc2nc3ccccc3[nH]2)c1 | 2.12% | –
COc1ccc(CCNC(=O)Cc2ccc(C)cc2)cc1OC | -26% | –
COc1ccc(C2/C=C\CN(Cc3ccco3)C(C)C(=O)N2Cc2ccc(F)cc2)cc1 (stereo unspecified) | -2.15% | –
O=C(O)c1ccccc1-c1ccccc1C(=O)Nc1nccs1 | -6.71% | –

Structure (SMILES) | activity, negative = inhibition | Potency
CC1=NN(C(=O)c2ccc(Br)cc2)C(O)(c2ccccc2)C1 (stereo unspecified) | -2.82% [at 10 µM] | –
O=C(Cc1nc2ccccc2[nH]c1=O)c1ccc(Cl)cc1 | 4.55% | –
Cc1cccc(NC(=S)NCCc2ccc(Cl)cc2)c1C | – | 7.08 µM (active)
CCCOc1ccc(Cc2c(O)nc(SC)[nH]c2=O)cc1C | -7.9% | –
O=C(NCc1ccccc1)c1onc(CSc2nc3ccccc3[nH]2)c1C(=O)NCc1ccccc1 | -0.36% | –
CNC(=S)N/N=C/c1ccc(OCc2ccccc2)c(Br)c1 | – | 3.55 µM (active)
Cc1cc(C)cc(N(CC(=O)NC2CCCC2)C(=O)CCC(=O)Nc2cc(C)on2)c1 | -10.9% | –
Cc1ccc(OCC(=O)Nc2ccc(S(=O)(=O)Nc3ccccn3)cc2)cc1 | -4.48% | –
CN(C)CCN(C(=O)C1=COCCO1)c1nc2ccc(Cl)cc2s1 | 1.38% | –
N=c1oc2ccccc2cc1C(=O)NCc1ccccc1 | 26.3% | –
CCOC(=O)c1c(NC(=S)Nc2ccccc2C)sc2c1CCC2 | – | 5.62 µM (active)
Clc1cccc(Cl)c1OCCOCCNCc1ccccc1 | -8.4% | –
C=CCn1c(=O)c(C(=O)NCc2ccc3c(c2)OCO3)c(O)c2ccccc21 | -4.31% | –
COc1ccc(C(=O)N(C)CC(O)c2ccccc2)cc1OC1CCN(C(C)=O)CC1 (stereo unspecified) | -0.542% | –
COc1ccc(CNS(=O)(=O)c2ccc(-c3cnc(C4CC4)o3)cc2)cc1 | -15.3% | –
C#CCN(N(C)c1ncc(C(F)(F)F)cc1Cl)S(=O)(=O)c1ccc2ccccc2c1 | 5.11% | –
COC(=O)c1cc(S(=O)(=O)N2CCN(c3cc(C)ccc3C)CC2)c[nH]1 | -10.5% | –
Cc1ncoc1C(=O)N1CCCC(C(=O)c2ccc3c4c(cccc24)CC3)C1 (stereo unspecified) | 1.3% | –
CC(=O)c1cccc(NC(=O)CN2C(=O)c3cccnc3Oc3ccc(Cl)cc32)c1 | 8.7% | –
CC1CC(C)CN(S(=O)(=O)c2cccc3nonc23)C1 (stereo unspecified) | -2.88% | –
COc1ccccc1C(=O)N1CC2(C)CC1CC(C)(C)C2 (stereo unspecified) | -3.63% | –
O=C(NCc1ccco1)c1cccn2c(=O)c3c4c(sc3nc12)CCCC4 | – | 11.2 µM (active)
Cc1ccc(Oc2nc(-c3ccccn3)nc3ccccc23)cc1 | – | 3.16 µM (active)

Structure (SMILES) | activity, negative = inhibition | Potency
Cc1ccc(-c2cc(C(F)(F)F)n3ncc(C(=O)N4CCCCC4c4cccnc4)c3n2)cc1 (stereo unspecified) | -3.74% | –
C/C(=N\Nc1nc2ccccc2[nH]1)c1cccs1 | – | 6.31 µM (active)
CSc1ccc(CNCCN2CCOCC2)cc1 | 1.08% | –
CCOC(=O)c1ccc(NC(=O)Cn2nnc(-c3ccc(C)cc3)n2)cc1 | 3.09% | –
CCOC(=O)CSc1nc2sc3c(c2c(=O)[nH]1)CC(C)(C)OC3 | -4.44% | –
CCN1CCN(c2sc(S(C)(=O)=O)nc2S(=O)(=O)c2ccc(Cl)cc2)CC1 | 1.58% | –
CCS(=O)(=O)N1Cc2ccccc2CC1C(=O)Nc1nc2ccc(F)cc2s1 (stereo unspecified) | – | 11.2 µM (active)
COc1cc(OC)c(/C=N/NC(=O)c2ccc([N+](=O)[O-])cc2)cc1Br | 10.7% | –
O=C(CN1C(=O)C2C3CCC(C3)C2C1=O)Oc1ccc2ccccc2c1 (stereo unspecified) | -10.4% | –
CCN(CC)c1ccc(/C=N/Nc2nc(C)cc(C)n2)c(O)c1 | – | 4.47 µM (active)
CC1CCN(CC(=O)Nc2nccs2)CC1 | -5.42% | –
O=c1c2ccccc2nc2n1C1(CCCCC1)Cc1ccccc1-2 | 6.09% | –
CC1CCCCC1NC(=O)c1cn(C)c2ccc(S(=O)(=O)N3CCOCC3)cc2c1=O (stereo unspecified) | 20.7% | –
COc1ccc(C2CC(=O)Nc3cc(C)c(C)cc32)c(OC)c1OC (stereo unspecified) | 0.0143% | –
COc1ccc(N2C(=O)C(Cc3ccccc3)NC2=S)cc1 (stereo unspecified) | 2.35% | –
COc1ccc(C(=O)O/N=C(\N)Cc2ccc(Cl)cc2Cl)cc1OC | – | 7.08 µM (active)
Cc1ccc(NS(=O)(=O)c2ccc(C)c(NC(=O)COc3ccc4ccccc4c3)c2)c(C)c1 | -3.61% | –
NS(=O)(=O)c1ccccc1NC(=O)c1c(O)c2ccccc2[nH]c1=O | -8.36% | –
O=C(Nc1ccc(S(=O)(=O)N2CCOCC2)cc1)c1ccc2ncsc2c1 | 0.439% | –
Fc1ccc(Br)cc1/C=N/n1cnnc1 | -6.06% | –
CCOc1ccc(S(=O)(=O)N2CCCC(C(=O)N3CCC(C(N)=O)CC3)C2)cc1Cl (stereo unspecified) | 6.23% | –
CCCCCCC(O)(CCN1CCCCC1)c1ccccc1 (stereo unspecified) | -16.4% | –
COc1ccc(CN2CC(C(=O)NC3CCCCC3)CC2=O)cc1 (stereo unspecified) | -2.51% | –

Structure (SMILES) | activity, negative = inhibition | Potency
Cc1ccc(NC(=S)NCCN2CCOCC2)cc1 | -2.5% | –
CCCc1ccc(OCCNC(=O)c2ccco2)cc1 | -28.8% | –
COc1ccc(C(O)(C2CCCCC2)C(CN2CCCC2)c2ccccc2)cc1 (stereo unspecified) | -9.79% | –
Cc1cccc(N(C)C(=O)CN2C(=O)COc3ccc(S(=O)(=O)N4CCCCCC4)cc32)c1 | -1.84% | –
O=c1onc(-c2c(F)cccc2F)n1-c1ccccc1Cl | 3.94% | –
O=c1c(-c2cccc(Cl)c2)c[nH]n1-c1ccccc1 | 5.03% | –
CN(C)CCSc1nc(N)c2c3c(sc2n1)COC(C)(C)C3 | -8.2% | –
COc1ccccc1OCCCC(=O)Nc1ccc2c(c1)OCCO2 | 14.8% | –
O=C(NC(=S)Nc1ccc(Cl)cc1Cl)C1CC1 | – | 5.62 µM (active)
CC(=O)NC(=O)c1ccccc1O | -11.3% | –
CCSc1nsc(NC(=O)Nc2ccccc2OC)n1 | 24.6% | –
Cc1cc(C(=O)N/N=C/c2cc([N+](=O)[O-])cc(C)c2O)n[nH]1 | – | 14.1 µM (active)
COCCN(CCOC)S(=O)(=O)c1ccc(C(=O)Nc2nc3c(s2)CCc2ccccc2-3)cc1 | – | 12.6 µM (active)
CCOc1ccc(NC(=O)C2CCN(C(=O)N3CCOc4ccccc43)CC2)cc1 | -5.72% | –
COc1cccc(C(=O)Nc2ccc(N3CCN(C(=O)c4ccco4)CC3)cc2)c1 | 0.603% | –
Cc1noc(C)c1CCC(=O)N1CCCC(CO)(Cc2ccccc2)C1 (stereo unspecified) | -1.97% | –
CCOC(=O)c1ccc(NC(=O)c2cccnc2)cc1 | 3.63% | –
CCn1cc(C(=O)NCC(=O)NC(C)(C)CO)c(=O)c2cc3c(cc21)OCO3 | -2.53% | –
NC(=O)c1c(NC(=O)c2ccccc2)sc2c1CCCC2 | 2.02% | –
